The values that follow come from PubChem BioAssay (NCI).

Holding throughout (assay): NCI-60 one-dose screen, 48 h (100 = growth as untreated, 0 = no growth, -100 = all killed)
Common to all, as to details: 10 µM unless noted

Experiment [1] has as its system NCI-H23 lung.
For experiment [2], the system named is NCI-H226 lung.
In experiment [3] the test system is NCI-H322M lung.
Experiment [4] relates to HOP-62 NSCLC.
The test system of experiment [5] is NCI-H460 lung.
Experiment [6] deals with HOP-92 NSCLC.
Experiment [7] relates to A549/ATCC NSCLC.
In experiment [8] the test system is 786-0 renal.
For experiment [9], the system named is COLO 205 colon.
Experiment [10] relates to DU-145 prostate.
Experiment [11] deals with K-562 leukemia.
Experiment [12] has as its system MALME-3M melanoma.
Experiment [13] has as its system MDA-MB-231 breast.
Experiment [14] has as its system RXF 393 renal.
For experiment [15], the system named is SF-268 CNS.
Experiment [16] relates to SF-295 CNS.
Experiment [17] relates to SF-539 CNS.
Experiment [18] has as its system UACC-257 melanoma.
For experiment [19], the system named is M14 melanoma.

Compounds without any hit were thinned out: in the full panel of roughly 83,000, 20% have a hit.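 Each cell line was grown in a 96-well plate and treated with one concentration of compound for 48 hours. Values below 10 were considered active.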 A number with no mark means an inactive call. The source made the active and inactive calls.

With `CCCCN=C(N)c1ccc(OCCSCCOc2ccc(C(N)=NCCCC)cc2)cc1`, the growth in experiment [1] is 40.4%; in experiment [2] it was 59.2%; in [3], 69.2%; in experiment [4], 67.7%; in [5], 30.3%; in experiment [6], 40.1%. Also, the growth is 19.5% in experiment [7]; 82.5% in experiment [8]; 7.64% (active) in experiment [9]; 55.3% in [10]; 40.9% in experiment [11]; 39.3% in experiment [12]. For the same compound, the growth was 58.7% in experiment [13]; 92.6% in experiment [14]; 35.6% in experiment [15]; -36.4% (active) in experiment [16]; 55% in experiment [17]; 39.9% in experiment [18]. In addition, the growth in experiment [19] was 81.6%.

As for `ICCC(c1ccccc1)(c1ccccc1)c1ccccc1`, the growth in [1] was 65.6%; in [2] it was 89.8%; in experiment [3], 86.4%; in [4], 55.8%; in experiment [5], 69.5%; in [6], 40.6%. Besides, the growth in [7] was 59.8%; in [8] it was 43.8%; in experiment [9] it was -61.5% (active); in experiment [10], 79.1%; in experiment [11], -9.2% (active); in experiment [12], -43.4% (active). Besides, the growth was 41.7% in [13]; 28.4% in experiment [14]; 62.7% in [15]; 51.3% in experiment [16]; 10.6% in [17]; -62.8% (active) in experiment [18]. Besides, in [19], the growth was -76.2% (active).

For `Cc1cnc2nc(-c3ccc(N(C)C)cc3)cn2c1`, the growth is 93.2% in experiment [1]; 102% in experiment [2]; 110% in experiment [3]; 99.5% in experiment [4]; 114% in [5]; 104% in experiment [6]. Besides, the growth in experiment [7] is 95.5%; in [8], 91.5%; in experiment [9], 120%; in experiment [10], 109%; in [11], 97.1%; in [12], 97.8%. The growth is 107% in [13]; 79.7% in [14]; 122% in [15]; 106% in experiment [16]; 100% in experiment [17]; 102% in experiment [18]. Besides, the growth in experiment [19] is 100%.

For the compound `N/C(=N\C(N)=N\c1nc2ccccc2s1)c1ccnc(Cl)c1`, the growth is 43.4% in experiment [1]; 48.8% in experiment [2]; 70.1% in experiment [3]; 44.4% in experiment [4]; 17.3% in experiment [5]; 73.9% in [6]. For the same compound, the growth in experiment [7] was 47.4%; in experiment [8], 41.1%; in [9], 18.1%; in experiment [10], 26.9%; in [11], 8.95% (active); in [12], 64.9%. In addition, the growth was 49.7% in [13]; -6.26% (active) in experiment [14]; 61.5% in experiment [15]; 17.6% in experiment [16]; 7.12% (active) in experiment [17]; 74.4% in experiment [18]. Also, the growth in experiment [19] is 27.9%.

Take `N#Cc1ccc(-c2csc(Nc3ccc4nc5n(c(=O)c4c3)CCC5)n2)cc1`: the growth in [1] was 105%; in experiment [2], 105%; in experiment [3] it was 104%; in experiment [4], 108%; in [5], 101%; in [6], 169%. Moreover, the growth in experiment [7] was 101%; in [8] it was 104%; in [9] it was 109%; in experiment [10], 109%; in experiment [11], 96.8%; in experiment [12], 102%. Moreover, the growth in experiment [13] was 104%; in experiment [14], 106%; in experiment [15], 106%; in experiment [16], 98.2%; in [17] it was 101%; in [18], 108%. Further, in [19], the growth is 103%.

For `Nc1nc(Nc2ccccc2SSc2ccccc2Nc2nc(N)nc(-c3ccc(I)cc3)n2)nc(-c2ccc(I)cc2)n1`, the growth is 47.3% in experiment [1]; 69.8% in experiment [2]; 81.1% in experiment [3]; 26.1% in experiment [4]; 54.8% in experiment [5]; 107% in experiment [6]. The growth in experiment [7] is -19.9% (active); in experiment [8] it was 86.9%; in experiment [9] it was 112%; in experiment [10] it was 66%; in experiment [11], 68.7%; in experiment [12], 103%. Also, the growth in experiment [13] is 55%; in experiment [14] it was 88.2%; in [15] it was 43%; in experiment [16] it was 47.6%; in experiment [17] it was 89.2%; in experiment [18] it was 110%. The growth in [19] is 77.2%.

For the compound `COCCOCCOCCOCCOc1ccc2c(c1)C(=O)c1nc3ncccc3c(=O)n1-2`, the growth in [1] was -40.1% (active); in experiment [2], -49.3% (active); in [3], -88% (active); in [4] it was -83% (active); in experiment [5] it was -61.2% (active); in [6] it was -18.7% (active). Also, the growth in experiment [7] was -77.4% (active); in [8], -51.5% (active); in experiment [9], -85.9% (active); in experiment [10], -95.1% (active); in experiment [11] it was -92% (active); in experiment [12] it was -96.2% (active). For the same compound, the growth in experiment [13] was 23.8%; in experiment [14], -72% (active); in experiment [15], -19.2% (active); in experiment [16], -97% (active); in [17] it was -89.6% (active); in [18], -83.9% (active). Besides, the growth in experiment [19] is -90.4% (active).

Take `CCCCCCCCCCCCCCCCCC1=NC(C)(CO)CO1` (stereo unspecified): the growth in experiment [1] was 98.2%; in experiment [2], 91.1%; in experiment [3] it was 90.4%; in experiment [4], 95.9%; in experiment [5], 103%; in [6], 79.8%. The growth in experiment [7] was 89.6%; in experiment [8], 92.3%; in experiment [9], 101%; in [10], 102%; in experiment [11], 80.7%; in experiment [12] it was 91.5%. For the same compound, the growth in experiment [13] was 88.8%; in experiment [14], 102%; in experiment [15], 98.6%; in [16], 88.5%; in experiment [17], 97.7%; in experiment [19], 95.8%.

For the compound `Cc1ccc(-c2c3c(N)nc(-c4ccncc4)nc3nc3c2c(C)nn3-c2ccccc2)cc1`, the growth in [1] is 56.4%; in experiment [2], 44.9%; in [3], 70.3%; in experiment [4] it was 15.5%; in experiment [5] it was 28.5%; in [6] it was -7.02% (active). Moreover, the growth was 17.8% in [7]; 80.8% in [8]; 18.1% in experiment [9]; 32.6% in [10]; 28.9% in experiment [11]; -2.14% (active) in experiment [12]. In addition, the growth in experiment [13] was 21.4%; in [14], 45.6%; in experiment [15], 37.8%; in experiment [16], 95%; in experiment [17], 11.3%; in experiment [19], 44.3%.

In the case of `Cc1[nH]c(=O)[nH]c(=O)c1CCSSCCc1c(C)[nH]c(=O)[nH]c1=O`, the growth in experiment [1] was 107%; in experiment [2], 102%; in experiment [3] it was 89.9%; in experiment [4] it was 97.2%; in experiment [5], 108%; in experiment [6], 116%. The growth in [7] is 103%; in [8], 103%; in experiment [9], 107%; in [10], 113%; in experiment [11] it was 95.8%; in experiment [12], 115%. For the same compound, the growth in [13] is 119%; in [14], 111%; in experiment [15] it was 113%; in [16] it was 98.4%; in experiment [17], 110%; in [19], 95.1%.

In the case of `O=C(N/N=C/c1cccc(O)c1O)c1ccccc1`, the growth was 28.2% in experiment [1]; 17.3% in [2]; 13.9% in [3]; 25.9% in experiment [4]; 3.29% (active) in experiment [5]; -4.33% (active) in [6]. Further, the growth in experiment [7] is 6.43% (active); in experiment [8], 22%; in experiment [9], 5.29% (active); in [10] it was 33%; in experiment [11], 15.6%; in [12] it was 20.4%. The growth is 30.6% in experiment [13]; 29.7% in experiment [14]; 18.4% in [15]; -1.63% (active) in experiment [16]; 6.6% (active) in [17]; 15% in [19].

Take `Oc1c(N=Nc2nn[nH]n2)ccc2ccccc12`: the growth is 72.8% in experiment [1]; 81.4% in [2]; 57.9% in experiment [3]; 85.4% in experiment [4]; 73% in experiment [5]; 77.1% in [6]. Besides, the growth in experiment [7] is 77.8%; in experiment [8], 102%; in [9], 54%; in experiment [10], 96.6%; in experiment [11], 97.2%; in experiment [12], 9.84% (active). For the same compound, the growth is 60.4% in experiment [13]; 87.4% in experiment [14]; 93.8% in experiment [15]; 65.4% in experiment [16]; 95.3% in experiment [17]; 62.1% in experiment [19].

Take `COc1cc2c(cc1OC)C(CC1(O)CCCCC1)N(S(=O)(=O)c1ccc(C)cc1)CC2` (stereo unspecified): the growth in experiment [1] is 29.3% [100 µM]; in experiment [2] it was 57.6% [100 µM]; in experiment [3], 57.8% [100 µM]; in experiment [4], 79.3% [100 µM]; in experiment [5], 8.16% [100 µM] (active); in experiment [6], -10.6% [100 µM] (active). The growth is 20.9% [100 µM] in [7]; 29.7% [100 µM] in [8]; 1.18% [100 µM] (active) in experiment [9]; 32.3% [100 µM] in [10]; 10.8% [100 µM] in experiment [11]; 18.9% [100 µM] in [12]. For the same compound, the growth is 40.8% [100 µM] in experiment [13]; 48.9% [100 µM] in [14]; 26.3% [100 µM] in experiment [15]; 3.6% [100 µM] (active) in experiment [16]; 22.4% [100 µM] in [18]; 13% [100 µM] in experiment [19].
